Experimental data taken from PubChem BioAssay AID1159580 (chemical genetic matrix, 2015).
“And” between values parts separate entries of the source, which are not always exact repeats. Equal values may be shown once. The whole screen tested about 5,500 compounds, of which about 2,000 (36%) were called active. About 18% were inconclusive and are not listed. No stated cut-off is given here; in the data, active means normalized growth mostly below about 0.91 (no sharp cut-off); inconclusive means no clear call, values can overlap the other calls; inactive means mostly above about 0.92. Some of the results follow. The source holds several records for some structures; these can differ, active in one and inactive in another.

Assay: chemical genetic growth profiling, strain panel (AID 1159580);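 further: tested at 20 µM; growth read once vehicle control cultures reached saturation at 30 °C; 1 = growth at the plate median or of vehicle wells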
Conditions: growth OD

## Cc1cc(O)c2c(c1)C(=O)c1cc(O)cc(O)c1C2=O
S. cerevisiae deletion strains, locus YAL013W, strain DEP1, stronger effect = lower value
  normalized growth: 0.868 (active)
S. cerevisiae deletion strains, locus YAL040C, strain CLN3, stronger effect = lower value
  normalized growth: 0.749 (active)
S. cerevisiae deletion strains, locus YBR021W, strain FUR4, stronger effect = lower value
  normalized growth: 0.914 (inactive)
S. cerevisiae deletion strains, locus YBR229C, strain ROT2, stronger effect = lower value
  normalized growth: 0.923 (inactive)
S. cerevisiae deletion strains, locus YCL029C, strain bik1, stronger effect = lower value
  normalized growth: 0.734 (active)
S. cerevisiae deletion strains, locus YCL061C, strain MRC1 (second series), stronger effect = lower value
  normalized growth: 0.986 (inactive)
S. cerevisiae deletion strains, locus YDL035C, strain GPR1, stronger effect = lower value
  normalized growth: 0.699 (active)
S. cerevisiae deletion strains, locus YDL074C, strain BRE1, stronger effect = lower value
  normalized growth: 0.56 (active)
S. cerevisiae deletion strains, locus YDL101C, strain DUN1, stronger effect = lower value
  normalized growth: 0.732 (active)
S. cerevisiae deletion strains, locus YDL134C, strain PPH21, stronger effect = lower value
  normalized growth: 0.783 (active)
S. cerevisiae deletion strains, locus YDL185W, strain tfp1, stronger effect = lower value
  normalized growth: 0.795 (active)
S. cerevisiae deletion strains, locus YDL192W, strain arf1, stronger effect = lower value
  normalized growth: 0.393 (active)
S. cerevisiae deletion strains, locus YDR101C, strain arx1, stronger effect = lower value
  normalized growth: 0.584 (active)
S. cerevisiae deletion strains, locus YDR162C, strain NBP2, stronger effect = lower value
  normalized growth: 0.483 (active)
S. cerevisiae deletion strains, locus YDR318W, strain mcm21, stronger effect = lower value
  normalized growth: 0.712 (active)
S. cerevisiae deletion strains, locus YDR363W, strain ESC2, stronger effect = lower value
  normalized growth: 1.02 (inactive)
S. cerevisiae deletion strains, locus YDR388W, stronger effect = lower value
  normalized growth: 0.471 (active)
S. cerevisiae deletion strains, locus YDR502C, strain sam2, stronger effect = lower value
  normalized growth: 0.56 (active)
S. cerevisiae deletion strains, locus YEL061C, strain CIN8, stronger effect = lower value
  normalized growth: 0.745 (active)
S. cerevisiae deletion strains, locus YER002W, strain NOP16, stronger effect = lower value
  normalized growth: 0.749 (active)
S. cerevisiae deletion strains, locus YER110C, stronger effect = lower value
  normalized growth: 0.671 (active)
S. cerevisiae deletion strains, locus YER155C, strain BEM2, stronger effect = lower value
  normalized growth: 0.716 (active)
S. cerevisiae deletion strains, locus YER167W, strain BCK2, stronger effect = lower value
  normalized growth: 0.674 (active)
S. cerevisiae deletion strains, locus YGL078C, strain dbp3, stronger effect = lower value
  normalized growth: 0.789 (active)
S. cerevisiae deletion strains, locus YGL086W, strain mad1, stronger effect = lower value
  normalized growth: 0.645 (active)
S. cerevisiae deletion strains, locus YGL248W, strain PDE1, stronger effect = lower value
  normalized growth: 0.853 (active)
S. cerevisiae deletion strains, locus YGR078C, strain PAC10, stronger effect = lower value
  normalized growth: 0.723 (active)
S. cerevisiae deletion strains, locus YGR135W, strain pre9, stronger effect = lower value
  normalized growth: 0.741 (active)
S. cerevisiae deletion strains, locus YGR229C, strain SMI1, stronger effect = lower value
  normalized growth: 0.338 (active)
S. cerevisiae deletion strains, locus YGR252W, strain gcn5, stronger effect = lower value
  normalized growth: 0.415 (active)
S. cerevisiae deletion strains, locus YHR030C, strain SLT2, stronger effect = lower value
  normalized growth: 0.629 (active)
S. cerevisiae deletion strains, locus YHR079C, strain IRE1 (second series), stronger effect = lower value
  normalized growth: 0.854 (active)
S. cerevisiae deletion strains, locus YHR094C, strain hxt1, stronger effect = lower value
  normalized growth: 0.673 (active)
S. cerevisiae deletion strains, locus YHR129C, strain ARP1, stronger effect = lower value
  normalized growth: 0.705 (active)
S. cerevisiae deletion strains, locus YHR200W, strain rpn10, stronger effect = lower value
  normalized growth: 0.75 (active)
S. cerevisiae deletion strains, locus YIL066C, strain RNR3, stronger effect = lower value
  normalized growth: 0.688 (active)
S. cerevisiae deletion strains, locus YIL073C, strain SPO22, stronger effect = lower value
  normalized growth: 0.959 (inactive)
S. cerevisiae deletion strains, locus YIL125W, strain kgd1, stronger effect = lower value
  normalized growth: 0.842 (active)
S. cerevisiae deletion strains, locus YIR030C, strain dcg1, stronger effect = lower value
  normalized growth: 0.635 (active)
S. cerevisiae deletion strains, locus YJL095W, strain BCK1, stronger effect = lower value
  normalized growth: 0.475 (active)
S. cerevisiae deletion strains, locus YJL134W, strain LCB3, stronger effect = lower value
  normalized growth: 0.907 (active)
S. cerevisiae deletion strains, locus YJL168C, strain set2, stronger effect = lower value
  normalized growth: 0.818 (active)
S. cerevisiae deletion strains, locus YJL187C, strain SWE1 (second series), stronger effect = lower value
  normalized growth: 0.69 (active)
S. cerevisiae deletion strains, locus YJR043C, strain POL32, stronger effect = lower value
  normalized growth: 0.708 (active)
S. cerevisiae deletion strains, locus YJR075W, strain HOC1, stronger effect = lower value
  normalized growth: 0.998 (inactive) and 0.795 (active)
S. cerevisiae deletion strains, locus YKL009W, strain mrt4, stronger effect = lower value
  normalized growth: 0.753 (active)
S. cerevisiae deletion strains, locus YKL068W, stronger effect = lower value
  normalized growth: 0.857 (active)
S. cerevisiae deletion strains, locus YKL085W, strain MDH1 (second series), stronger effect = lower value
  normalized growth: 0.795 (active)
S. cerevisiae deletion strains, locus YKL085W, strain MDH1, stronger effect = lower value
  normalized growth: 0.795 (active)
S. cerevisiae deletion strains, locus YKL190W, strain CNB1, stronger effect = lower value
  normalized growth: 0.823 (active)
S. cerevisiae deletion strains, locus YKR001C, strain vps1, stronger effect = lower value
  normalized growth: 0.309 (active)
S. cerevisiae deletion strains, locus YLR039C, strain RIC1, stronger effect = lower value
  normalized growth: 0.313 (active)
S. cerevisiae deletion strains, locus YLR058C, strain SHM2, stronger effect = lower value
  normalized growth: 0.834 (active)
S. cerevisiae deletion strains, locus YLR102C, strain apc9, stronger effect = lower value
  normalized growth: 0.837 (active)
S. cerevisiae deletion strains, locus YLR262C, strain YPT6, stronger effect = lower value
  normalized growth: 0.383 (active)
S. cerevisiae deletion strains, locus YLR268W, strain sec22, stronger effect = lower value
  normalized growth: 0.474 (active)
S. cerevisiae deletion strains, locus YLR330W, strain CHS5, stronger effect = lower value
  normalized growth: 0.708 (active)
S. cerevisiae deletion strains, locus YLR342W, strain FKS1 (second series), stronger effect = lower value
  normalized growth: 0.553 (active)
S. cerevisiae deletion strains, locus YLR371W, strain rom2, stronger effect = lower value
  normalized growth: 0.612 (active)
S. cerevisiae deletion strains, locus YLR418C, strain cdc73, stronger effect = lower value
  normalized growth: 0.324 (active)
S. cerevisiae deletion strains, locus YML016C, strain PPZ1, stronger effect = lower value
  normalized growth: 0.916 (active)
S. cerevisiae deletion strains, locus YML032C, strain rad52, stronger effect = lower value
  normalized growth: 0.6 (active)
S. cerevisiae deletion strains, locus YML124C, strain tub3, stronger effect = lower value
  normalized growth: 0.724 (active)
S. cerevisiae deletion strains, locus YMR078C, strain ctf18, stronger effect = lower value
  normalized growth: 0.776 (active)
S. cerevisiae deletion strains, locus YMR223W, strain ubp8, stronger effect = lower value
  normalized growth: 0.643 (active)
S. cerevisiae deletion strains, locus YMR263W, strain SAP30, stronger effect = lower value
  normalized growth: 0.968 (inactive) and 0.787 (active)
S. cerevisiae deletion strains, locus YMR307W, strain GAS1, stronger effect = lower value
  normalized growth: 0.8 (active) and 0.335 (active)
S. cerevisiae deletion strains, locus YNL067W, strain RPL9B, stronger effect = lower value
  normalized growth: 0.782 (active)
S. cerevisiae deletion strains, locus YNL128W, strain TEP1, stronger effect = lower value
  normalized growth: 0.713 (active)
S. cerevisiae deletion strains, locus YNL153C, strain GIM3, stronger effect = lower value
  normalized growth: 0.439 (active) and 0.847 (active)
S. cerevisiae deletion strains, locus YNL175C, strain NOP13, stronger effect = lower value
  normalized growth: 0.732 (active)
S. cerevisiae deletion strains, locus YNL197C, strain WHI3, stronger effect = lower value
  normalized growth: 0.727 (active)
S. cerevisiae deletion strains, locus YNL224C, strain SQS1, stronger effect = lower value
  normalized growth: 0.861 (active)
S. cerevisiae deletion strains, locus YNL233W, strain BNI4, stronger effect = lower value
  normalized growth: 0.63 (active)
S. cerevisiae deletion strains, locus YNL250W, strain rad50, stronger effect = lower value
  normalized growth: 0.73 (active)
S. cerevisiae deletion strains, locus YNL271C, strain bni1, stronger effect = lower value
  normalized growth: 0.782 (active)
S. cerevisiae deletion strains, locus YNL298W, strain CLA4, stronger effect = lower value
  normalized growth: 0.716 (active)
S. cerevisiae deletion strains, locus YNL307C, strain MCK1, stronger effect = lower value
  normalized growth: 0.59 (active)
S. cerevisiae deletion strains, locus YNL322C, strain KRE1, stronger effect = lower value
  normalized growth: 0.832 (active)
S. cerevisiae deletion strains, locus YNR052C, strain pop2, stronger effect = lower value
  normalized growth: 0.218 (active)
S. cerevisiae deletion strains, locus YOL012C, strain htz1
  normalized growth: 0.486 (inactive)
S. cerevisiae deletion strains, locus YOL147C, strain pex11, stronger effect = lower value
  normalized growth: 0.402 (active)
S. cerevisiae deletion strains, locus YOR061W, strain CKA2, stronger effect = lower value
  normalized growth: 0.834 (active)
S. cerevisiae deletion strains, locus YOR069W, strain VPS5, stronger effect = lower value
  normalized growth: 0.796 (active)
S. cerevisiae deletion strains, locus YOR083W, strain WHI5 (second series), stronger effect = lower value
  normalized growth: 0.422 (active)
S. cerevisiae deletion strains, locus YOR136W, strain idh2, stronger effect = lower value
  normalized growth: 0.661 (active)
S. cerevisiae deletion strains, locus YOR144C, strain elg1, stronger effect = lower value
  normalized growth: 0.759 (active)
S. cerevisiae deletion strains, locus YOR184W, strain ser1, stronger effect = lower value
  normalized growth: 0.299 (active)
S. cerevisiae deletion strains, locus YOR316C, strain cot1, stronger effect = lower value
  normalized growth: 0.83 (active)
S. cerevisiae deletion strains, locus YPL055C, strain LGE1, stronger effect = lower value
  normalized growth: 0.556 (active)
S. cerevisiae deletion strains, locus YPL241C, strain CIN2, stronger effect = lower value
  normalized growth: 0.986 (inactive)
S. cerevisiae deletion strains, locus YPR119W, strain clb2, stronger effect = lower value
  normalized growth: 0.808 (active)
S. cerevisiae deletion strains, locus YPR141C, strain kar3, stronger effect = lower value
  normalized growth: 0.868 (active)
S. cerevisiae deletion strains, locus YPR163C, strain tif3, stronger effect = lower value
  normalized growth: 0.403 (active)
S. cerevisiae deletion strains, locus YPR167C, strain met16, stronger effect = lower value
  normalized growth: 0.708 (active)
S. cerevisiae deletion strains, strain wtn01, stronger effect = lower value
  normalized growth: 0.608 (active)
S. cerevisiae strains, strain wild type, stronger effect = lower value
  normalized growth: 0.715 (active)
